Screening results (PubChem)
GAA glycogen: alters human alpha-glucosidase cleavage of glycogen; P10253; recombinant GAA, glycogen substrate, Amplex Red glucose oxidase fluorescence; Potency, µM (top dose mostly 76.4 µM), inactives show at the highest dose activity change, negative = inhibition, hits mostly inhibitors; actives 0.38% (n = 300,000); AID 2100;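 also: potency is read from the fitted curve at half-maximal effect; 0% = full enzyme reaction and -100% = no-enzyme basal signal; the screen sought inhibitors and activators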
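qHTS, 1536-well; enzyme 4 nM final; cpd up to 77 uM; substrate bovine liver glycogen 30 ug; 50 mM citrate/phosphate pH 5.0, 0.01% Tween-20; 37 C, 40 min; Amplex Red detection 45 min RT; Hill fit → AC50.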
aGlu spleen mod: inhibits or activates alpha-glucosidase in human spleen homogenate | P10253 | human spleen homogenate, 4-MU-alpha-glucoside fluorescence | Potency, µM (series often up to 79.9 µM), without a hit: at the top dose activity change, negative = inhibition, hits mostly inhibitors | actives 0.006% (n = 240,000);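 also: potency is read from the fitted curve at half-maximal effect; 0% = enzyme with vehicle and -100% = no enzyme basal signal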
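Human spleen homogenate (1 ug) incubated with compounds and 1 mM 4-methylumbelliferyl-alpha-D-glucopyranoside in pH 5.0 citrate/phosphate buffer, 37 C, 40 min. Stopped at pH 10; 4-MU fluorescence (Ex 365/Em 440 nm); AC50 by Hill fit.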
GAA inhib: blocks human lysosomal alpha-glucosidase; P10253; purified human GAA, 4-MU-alpha-glucoside fluorescence; Potency, µM (series often up to 76.9 µM), for the others: top-dose activity change, negative = inhibition, actives largely listed as inhibitors; actives 0.005% (n = 200,000); AID 1466;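 also: potency is read from the fitted curve at half-maximal effect; plate controls were uninhibited enzyme wells for no effect and no-enzyme background for full effect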
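qHTS format, compound range up to 77 uM. Human lysosomal enzyme at 4 nM, 400 uM 4-MU glucoside substrate, pH 5.0, 20 min room temperature; fluorescence after alkaline stop gives activity normalized to controls.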
Coupling enz: coupling enzyme interference in Giardia aldolase counter-screen. actives 0.67% (n = 290,000). coupling enzyme system counterscreen, AmpLite Red fluorescence. activity change, negative = inhibition, % at 58.2 µM, hits read low. AID 2472; in the data active = activity change below about -30%
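Fluorescence at 525 nm excitation and 598 nm emission measured inhibition of the coupled detection system without aldolase. Compounds (at 57.5 uM final) were preincubated 10 min at room temperature with coupling enzyme reagent before a 20 min substrate/AmpLite Red step.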
B2AR arrestin: beta2AR (human) beta-arrestin recruitment activity. beta-arrestin recruitment to beta2AR, cell-based reporter. Potency, µM (series often up to 46.1 µM), for inactives: top-dose activation, actives largely listed as activators. AID 492947. actives 0.02% (n = 330,000). P07550;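 also: potency is read from the fitted curve at half-maximal effect; 0% = DMSO controls and full agonism = EC100 isoproterenol or metaproterenol; nearly all actives have a fitted effect of over 65% in size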
Target sequence (P07550 whole entry, looked up): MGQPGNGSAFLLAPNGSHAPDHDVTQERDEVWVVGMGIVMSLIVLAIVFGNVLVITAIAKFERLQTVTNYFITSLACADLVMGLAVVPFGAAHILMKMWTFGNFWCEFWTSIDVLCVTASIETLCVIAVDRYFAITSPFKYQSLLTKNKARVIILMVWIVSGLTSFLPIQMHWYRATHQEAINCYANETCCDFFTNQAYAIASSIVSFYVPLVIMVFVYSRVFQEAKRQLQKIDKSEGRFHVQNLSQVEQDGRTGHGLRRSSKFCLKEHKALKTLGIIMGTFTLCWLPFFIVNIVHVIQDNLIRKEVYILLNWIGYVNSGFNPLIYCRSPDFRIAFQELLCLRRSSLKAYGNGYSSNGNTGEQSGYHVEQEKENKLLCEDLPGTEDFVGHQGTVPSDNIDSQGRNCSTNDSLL
* marks the source's active call; other numbers are inactive results; ? = inconclusive; . = no result given; ! = not active in a repeat; [ ] = dose if it differs, or a comment. The list is not random: actives were taken first. Their share in the collection is about 0.85%. Unless noted, calls follow the shape of the dose curve; as a rule, active = well fitted curve in the direction sought with a large enough effect; inconclusive = small, poorly fitted or top-dose-only effect, or another doubt; inactive = no such curve, though single readings can be large; an effect the other way counts as inactive or inconclusive. Unless noted, % is scaled to controls: 0 for no effect and ±100 for the full control effect.

SMILES	GAA glycogen	aGlu spleen mod	GAA inhib	Coupling enz	B2AR arrestin
COC1=C(OC)C(=O)c2ccccc2C1=O	.	-3%	.	.	.
CCOC(=O)C1(Cc2ccccc2C(F)(F)F)CCN(C(C)CSC)CC1 (configuration not stated)	9%	1%	-10%	1	1%
Cc1ccc2oc(=O)c(/C=C(\O)C(C)(C)C)nc2c1	6.3µM*	1%	-7%	3	0%
CCCc1cc(=O)[nH]c(Nc2cccc(Cl)c2Cl)n1	-8%[76.3 µM]	.	.	.	.
Cc1cccc(-c2c3c(=O)n(C)c(=O)n(C)c3cn2-c2ccccc2O)c1	-10%	-1%	-23%	-39*	0%
Cc1nc2c(cc(Oc3ccc(S(=O)(=O)N4CCOCC4)cn3)c3ccsc32)s1	-14%	-5%	-8%	-40*	-1%
CC(OC(=O)Cc1ccc(Cl)cc1)C(=O)NC1CCCCC1C (configuration not stated)	.	.	.	.	-1%
Nc1ccc2nc(CN3CCOCC3)[nH]c2c1	0%	-4%	-3%	-32*	0%
Cc1cccc(C)c1Nc1c(-c2ccc(N3CCOCC3)cc2)nc2ncccn12	20µM*!	-21%	6%	-12	-1%
C/C(CC(=O)Nc1cc(Cl)ccc1Cl)=N\NC(N)=S	9.9µM*	-5%	1%	0	0%
COc1cccc(CNC(=O)CN(C)S(=O)(=O)c2cccc3cccnc23)c1	2%	-5%	.	0	-1%
CCOC(=O)c1ccc(N2C(=O)CC(Nc3ccc(O)cc3)C2=O)cc1 (configuration not stated)	10µM*	-6%	.	-3	0%
COc1ccc2nc3cccc(OC)c3nc2c1	-5%	-6%	-4%	-39*	0%
CO[C@H]1C=CO[C@@]2(C)Oc3c(C)c(O)c4c(O)c(c(C=NN5CCN(C)CC5)c(O)c4c3C2=O)NC(=O)C(C)=CC=C[C@H](C)[C@H](O)[C@@H](C)[C@@H](O)[C@@H](C)[C@H](OC(C)=O)[C@@H]1C	?	3%	-19%[15.4 µM]	-51*	3%
COc1cc(/C=C2/CC(C)OC2=O)c([N+](=O)[O-])cc1OC (configuration not stated)	.	.	.	0	0%
c1csc(CNc2ncncc2-c2ccoc2)c1	.	8%	.	5	.
CC1=CC(C)(C)N2C(=O)C(=Nc3ccc(O)cc3)c3cccc1c32	-22%	-1%	.	-45*	8%
Cc1cc(C)c(S(=O)(=O)Nc2ccc(O)cc2)c(C)c1	40µM*	6%	-8%	-7	0%
COC(=O)c1[nH]c2ccc(F)cc2c1NS(=O)(=O)c1ccc(F)c(C)c1	-9%	-1%	-1%	-4	0%
Cc1ccc(C)c(NC(=S)/C(=C(\[O-])c2ccc(Cl)s2)[n+]2ccccc2)c1	-1%	2%	-4%	-40*	-1%
CCc1cccc(CC)c1NC(=S)/C(=C(\[O-])c1ccc(Cl)s1)[n+]1ccccc1	-3%	1%	-4%	0	0%
COC(=O)/C=C\c1cc(O)ccc1O	.	3%	.	-8	.
COc1ccc2nc3ccccc3nc2c1N	?	-2%	.	-6	6%
CCOC(=O)/C(=N/Nc1ccc(OC)cc1)N1CCCc2ccccc21	?	-7%	.	-42*	0%
CC(=O)C1=C(C)OC(N)=C(C#N)C1c1cccnc1 (configuration not stated)	-6%	.	-8%	-33*	0%
Cc1ccc(-c2nc3ncccn3c2Nc2ccccc2C)o1	?	-4%	-6%	0	0%
O=C(Nc1ccc(OCC(=O)N2CCN(S(=O)(=O)c3ccccc3)CC2)cc1)c1ccco1	-24%	?	28µM*	-2	0%
O=C1NN(c2ccc(Br)cc2)C(=O)/C1=C\c1ccc(O)cc1O	8.9µM*	.	.	3	1%
CN(C)CCc1cc2c(c3c1ccc1ccccc13)OCO2	4%[76.3 µM]	2%	.	-36*!	0%
CC(=O)Nc1sc(/C(C#N)=C/c2ccc(Cl)c(Cl)c2)nc1-c1ccc(C)cc1	2%	5%	7%	-44*	0%
